In PubChem BioAssay (Tox21):
Results filed as inconclusive are left out. Active and inactive are the calls of the source. Unless noted, the call rests on the fitted dose curve; in most records, active means well fitted curve in the direction sought with a large enough effect in the repeat runs; inconclusive means weak or mixed curves; inactive means no such curve, though single readings can be large; an effect the other way counts as inactive or inconclusive.

What was measured:
[1] = qHTS assay for small molecule agonists of the p53 signaling pathway (AID 651631; calls by dose curve; further: nearly all actives have a fitted effect of over 15% in size)
How it was run: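 Readout was fluorescence from the LiveBLAzer FRET substrate, applied for 2 h at room temperature after 16 h compound exposure at 37 °C. Cells were the p53RE-bla HCT-116 line, with beta-lactamase driven by p53 response elements.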

[2] = qHTS assay for small molecules that induce genotoxicity in human embryonic kidney cells expressing luciferase-tagged ATAD5 (AID 651632); further: nearly all actives have a fitted effect of over 15% in size
How it was run: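 Cells were seeded at 2,000 per well, dosed with compound, and incubated 16 hr at 37C in 5% CO2. Luciferase activity was then quantified after a 30 min room-temperature incubation with Amplite.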

[3] = qHTS assay for small molecule agonists of the p53 signaling pathway - cell viability (AID 651633; calls by dose curve; further: series mostly up to about 83 µM; nearly all actives have a fitted effect of over 30% in size)
How it was run: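 p53RE-bla cells, seeded at 4,000 per well and rested 5 h at 37 C/5% CO2, received compounds in DMSO for 16 h at 37 C. CellTiter-Glo was then added, and luminescence was read after 30 min at room temperature to gauge cytotoxicity.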

[4] = qHTS assay for small molecules that induce genotoxicity in human embryonic kidney cells expressing luciferase-tagged ATAD5 - cell viability (AID 651634; calls by dose curve; further: nearly all actives have a fitted effect of over 25% in size)
How it was run: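 Cells (HEK293T, luciferase-tagged ATAD5) are seeded at 2,000 per well, dosed with compound or DMSO vehicle, and incubated 15.5 hr at 37C and 5% CO2. CellTiter-Fluor is added for 30 min before fluorescence is measured.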

[5] = qHTS assay for small molecule disruptors of the mitochondrial membrane potential - cell viability (AID 720634; calls by dose curve;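 further: human HepG2 liver cancer cells; series mostly up to about 83 µM; nearly all actives have a fitted effect of over 20% in size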)
How it was run: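 Cytotoxicity was measured by ATP quantitation in HepG2 wells that had first been treated with compound for 1 hr and stained with m-MPI dye; CellTiter-Glo incubation was 30 min at room temperature.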

[6] = qHTS assay for small molecule disruptors of the mitochondrial membrane potential (AID 720635)
How it was run: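 HepG2 cells (2,000/well) attached overnight at 37C, then took compound for 1 hr at 37C, 5% CO2. Mito-MPS dye was added for 30 min; fluorescence was read at 490/535 nm (monomers) and 540/590 nm (aggregates).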

[7] = qHTS assay to test for compound auto fluorescence at 590 nm (red) in HepG2 cells (AID 720674)
How it was run: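 Intrinsic compound fluorescence in the red window (Ex/Em 540/590 nm) is measured in attached HepG2 cells exposed for 1 hr, DMSO vehicle as baseline, benchmarked to Rose Bengal sodium.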

[8] = qHTS assay to test for compound auto fluorescence at 535 nm (green) in HepG2 cells (AID 720675)
[9] = qHTS assay to test for compound auto fluorescence at 460 nm (blue) in HEK293 cells (AID 720678)
How it was run: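 Cells were seeded and left to adhere for 4-5 hr at 37C. Compounds were then pin-transferred. After an overnight incubation at 37C under 5% CO2, intrinsic fluorescence at 405/460 nm was measured and referenced to triamterene.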

[10] = qHTS assay to test for compound auto fluorescence at 590 nm (red) in HEK293 cells (AID 720679)
How it was run: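 Each well held 2,000 HEK293 cells in medium containing 10% dialyzed FBS. Following 4-5 hr attachment at 37C, 23 nL test compound or DMSO was added; plates sat overnight, and red fluorescence (540/590nm) was recorded.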

[11] = qHTS assay to test for compound auto fluorescence at 535 nm (green) in HEK293 cells (AID 720680)
[12] = qHTS assay to test for compound auto fluorescence at 535 nm (green) in HEK293 cell free culture (AID 720682)
How it was run: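 Compounds were pin-transferred into cell-free DMEM with 10% FBS, and green fluorescence was read at excitation 485 nm and emission 535 nm. Intensities were expressed as fluorescein-equivalent values.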

[13] = qHTS assay to test for compound auto fluorescence at 590 nm (red) in HEK293 cell free culture (AID 720683)
How it was run: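 Tox21 10K library compounds were pinned into cell-free DMEM with 10% FBS and fluorescence was read at excitation 540 nm. Activity is expressed as Rose Bengal sodium equivalency.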

[14] = qHTS assay to test for compound auto fluorescence at 590 nm (red) in HepG2 cell free culture (AID 720684)
How it was run: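 Ex 540 / Em 590 nm read of compound in cell-free MEM (10% FBS). Rose Bengal sodium reference.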

[15] = qHTS assay to test for compound auto fluorescence at 460 nm (blue) in HepG2 cell free culture (AID 720685)
How it was run: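 Cell-free plates of MEM plus 10% FBS received 23 nL compound or DMSO vehicle; blue-channel (405/460 nm) intensity scored against triamterene as reference fluorophore.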

[16] = qHTS assay to test for compound auto fluorescence at 535 nm (green) in HepG2 cell free culture (AID 720686)
[17] = qHTS assay to test for compound auto fluorescence at 460 nm (blue) in HepG2 cells (AID 720687)
How it was run: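 Cells (2,000/well in MEM with 10% FBS) attached overnight at 37 C, then were exposed to compound or DMSO for 1 hr at 37 C, 5% CO2. Fluorescence read at Ex/Em 405/460 nm, expressed as triamterene-equivalent signal.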

[18] = target: Glucocorticoid receptor (Homo sapiens) (UniProt P04150); experiment: qHTS assay to identify small molecule agonists of the glucocorticoid receptor (GR) signaling pathway (AID 720691; active means well fitted activation curve with a large enough effect in the signal ratio in the repeat runs, not every such curve was filed as active; the % refers to the signal ratio)
How it was run: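 Steps: seed GR-bla HeLa cells, incubate 4 h at 37 C/5% CO2; pin-transfer DMSO-dissolved compounds; incubate 18 h at 37 C; add LiveBLAzer B/G FRET substrate; after 2 h at room temperature, measure fluorescence.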

[19] = target: Glucocorticoid receptor (Homo sapiens) (UniProt P04150); experiment: qHTS assay to identify small molecule antagonists of the glucocorticoid receptor (GR) signaling pathway (AID 720692; active means well fitted inhibition curve with a large enough effect in the signal ratio in the repeat runs, not every such curve was filed as active; the % refers to the signal ratio)
How it was run: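 Antagonism was scored as loss of dexamethasone-driven (5 nM final) reporter signal in HeLa cells bearing a glucocorticoid response element–beta-lactamase construct, after 18 h compound exposure at 37 C and 2 h FRET substrate loading.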

[20] = qHTS assay to test for compound auto fluorescence at 460 nm (blue) in HEK293 cell free culture (AID 720681)
How it was run: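 Test compounds were pinned into cell-free culture medium (DMEM with 10% FBS) and fluorescence was read directly at Ex/Em 405/460 nm. Signals were expressed as fluorescence equivalents of triamterene, with DMSO vehicle as control.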
On the % scale 0 is the no-effect control and ±100 the full control effect.

Chain of Glucocorticoid receptor (Homo sapiens) (P04150 whole entry, looked up): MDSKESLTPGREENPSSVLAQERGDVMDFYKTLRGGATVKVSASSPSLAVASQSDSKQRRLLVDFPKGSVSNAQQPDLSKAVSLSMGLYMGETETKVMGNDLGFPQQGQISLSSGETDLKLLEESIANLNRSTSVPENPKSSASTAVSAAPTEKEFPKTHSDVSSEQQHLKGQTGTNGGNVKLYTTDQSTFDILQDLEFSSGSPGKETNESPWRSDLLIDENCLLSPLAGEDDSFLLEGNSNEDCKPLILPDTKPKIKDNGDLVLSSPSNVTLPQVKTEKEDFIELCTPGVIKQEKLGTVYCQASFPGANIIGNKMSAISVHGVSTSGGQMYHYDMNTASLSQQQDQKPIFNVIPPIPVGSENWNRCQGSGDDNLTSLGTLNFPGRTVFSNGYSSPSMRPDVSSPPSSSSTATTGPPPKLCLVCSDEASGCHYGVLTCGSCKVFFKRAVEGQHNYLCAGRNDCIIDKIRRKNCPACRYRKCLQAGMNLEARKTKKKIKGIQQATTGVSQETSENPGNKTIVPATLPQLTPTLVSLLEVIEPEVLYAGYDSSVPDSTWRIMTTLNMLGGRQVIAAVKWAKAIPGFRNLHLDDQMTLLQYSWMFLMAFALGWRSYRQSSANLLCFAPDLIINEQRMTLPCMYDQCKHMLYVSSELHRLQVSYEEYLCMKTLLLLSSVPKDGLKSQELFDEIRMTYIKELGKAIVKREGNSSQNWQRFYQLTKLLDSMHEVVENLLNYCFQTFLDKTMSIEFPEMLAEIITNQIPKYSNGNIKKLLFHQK

CCC(C)C(=O)OCCc1ccccc1 (stereo not given)
inactive: outcome [1] | outcome [2] | outcome [3] | Potency [4] | outcome [5] | Potency [6] | outcome [7] | outcome [8] | outcome [9] | outcome [10] | outcome [11] | outcome [12] | outcome [13] | outcome [14] | outcome [15] | outcome [16] | outcome [17] | Potency [18] | outcome [19]

Cc1ccnc(N)c1
inactive: outcome [1] | outcome [2] | outcome [3] | Potency [4] | outcome [5] | Potency [6] | outcome [7] | outcome [8] | outcome [9] | outcome [10] | outcome [11] | outcome [12] | outcome [13] | outcome [14] | outcome [15] | outcome [16] | outcome [17] | Potency [18] | outcome [19]

CC(=O)OCC(=O)Nc1cc(C#N)cc(NC(=O)COC(C)=O)c1Cl
inactive: outcome [1] | outcome [2] | outcome [3] | Potency [4] | outcome [5] | Potency [6] | outcome [7] | outcome [8] | outcome [9] | outcome [10] | outcome [11] | outcome [20] | outcome [12] | outcome [13] | outcome [14] | outcome [16] | outcome [17] | Potency [18] | outcome [19]

CC(=O)O[C@@H]1CC2CCC1(C)C2(C)C (stereo not given in full)
inactive: outcome [1] | outcome [2] | outcome [3] | Potency [4] | outcome [5] | Potency [6] | outcome [7] | outcome [8] | outcome [9] | outcome [10] | outcome [11] | outcome [20] | outcome [12] | outcome [13] | outcome [14] | outcome [16] | outcome [17] | Potency [18] | outcome [19]

CCOC(CN1CCN(CC(C)C(=O)c2ccccc2)CC1)c1ccccc1 (stereo not given)
inactive: outcome [1] | outcome [2] | outcome [3] | Potency [4] | outcome [5] | Potency [6] | outcome [7] | outcome [8] | outcome [9] | outcome [10] | outcome [11] | outcome [20] | outcome [12] | outcome [13] | outcome [14] | outcome [16] | Potency [18]

COC(=O)/C=C\C(=O)O
inactive: outcome [1] | outcome [2] | outcome [3] | Potency [4] | outcome [5] | Potency [6] | outcome [7] | outcome [8] | outcome [9] | outcome [10] | outcome [11] | outcome [20] | outcome [12] | outcome [13] | outcome [14] | outcome [15] | outcome [16] | outcome [17] | Potency [18] | outcome [19]

CC1=C(O)C(=O)C(C)O1 (stereo not given)
inactive: outcome [1] | outcome [2] | outcome [3] | Potency [4] | outcome [5] | Potency [6] | outcome [7] | outcome [8] | outcome [9] | outcome [10] | outcome [11] | outcome [12] | outcome [13] | outcome [14] | outcome [15] | outcome [16] | outcome [17] | Potency [18] | outcome [19]

CC(N)CCCC(C)(C)O (stereo not given)
inactive: outcome [1] | outcome [2] | outcome [3] | Potency [4] | outcome [5] | Potency [6] | outcome [7] | outcome [8] | outcome [9] | outcome [10] | outcome [11] | outcome [20] | outcome [12] | outcome [13] | outcome [14] | outcome [16] | outcome [17] | Potency [18] | outcome [19]

c1ccc2cnccc2c1
inactive: outcome [1] | outcome [2] | outcome [3] | Potency [4] | outcome [5] | Potency [6] | outcome [7] | outcome [8] | outcome [9] | outcome [10] | outcome [11] | outcome [12] | outcome [13] | outcome [14] | outcome [16] | outcome [17] | Potency [18] | outcome [19]

c1ccc(-c2nn[nH]n2)cc1
inactive: outcome [1] | outcome [2] | outcome [3] | Potency [4] | outcome [5] | Potency [6] | outcome [7] | outcome [8] | outcome [9] | outcome [10] | outcome [11] | outcome [20] | outcome [12] | outcome [13] | outcome [14] | outcome [15] | outcome [16] | Potency [18]

CC1c2ccccc2CN1NC(=O)c1ccc(Cl)c(S(N)(=O)=O)c1 (stereo not given)
inactive: outcome [1] | outcome [2] | outcome [3] | Potency [4] | outcome [5] | Potency [6] | outcome [7] | outcome [8] | outcome [9] | outcome [10] | outcome [11] | outcome [12] | outcome [13] | outcome [14] | outcome [15] | outcome [16] | outcome [17] | Potency [18] | outcome [19]

N#Cc1cscn1
inactive: outcome [1] | outcome [2] | outcome [3] | Potency [4] | outcome [5] | Potency [6] | outcome [7] | outcome [8] | outcome [9] | outcome [10] | outcome [11] | outcome [12] | outcome [13] | outcome [14] | outcome [15] | outcome [16] | outcome [17]

CCn1cc(C(=O)O)c(=O)c2cnc(N3CCCC3)nc21
inactive: outcome [1] | outcome [2] | outcome [3] | Potency [4] | outcome [5] | Potency [6] | fluorescence, relative to Rose Bengal [7] -0.176% [at 18.6 µM] | fluorescence, % of fluorescein control [8] -0.162% [at 18.6 µM] | fluorescence, % of triamterene [9] 0.0274% [at 18.6 µM] | fluorescence, % of fluorescent control [10] -0.164% [at 18.6 µM] | fluorescence, % of fluorescein [11] 0.0361% [at 18.6 µM] | activity change [12] -0.0351% [at 18.6 µM] | fluorescence, % of fluorescent control [13] -0.162% [at 18.6 µM] | fluorescence, % of Rose Bengal [14] 0.682% [at 18.6 µM] | fluorescence, % of fluorescent control [15] 0.141% [at 18.6 µM] | fluorescence, % of fluorescein control [16] -0.0006% [at 18.6 µM] | fluorescence, % of fluorescent control [17] 2.47% [at 18.6 µM] | Potency [18] | outcome [19]

CC(C)(C)NC[C@H](O)COc1cccc2c1CCCC2=O
inactive: outcome [1] | outcome [2] | outcome [3] | Potency [4] | outcome [5] | Potency [6] | fluorescence, relative to Rose Bengal [7] -0.105% [at 18.6 µM] | fluorescence, % of fluorescein control [8] 0.0562% [at 18.6 µM] | fluorescence, % of triamterene [9] 0.103% [at 18.6 µM] | fluorescence, % of fluorescent control [10] 0.133% [at 18.6 µM] | fluorescence, % of fluorescein [11] 0.0019% [at 18.6 µM] | fluorescence, % of fluorescent control [20] 0.0024% [at 18.6 µM] | activity change [12] -0.0347% [at 18.6 µM] | fluorescence, % of fluorescent control [13] -0.286% [at 18.6 µM] | fluorescence, % of Rose Bengal [14] 0.355% [at 18.6 µM] | fluorescence, % of fluorescent control [15] -0.0088% [at 18.6 µM] | fluorescence, % of fluorescein control [16] -0.0049% [at 18.6 µM] | Potency [18]
